# Compound activity: PubChem BioAssay, National Center for Advancing Translational Sciences (NCATS)
# FLuc counter: qHTS profiling assay for firefly luciferase inhibitor/activator using purifed enzyme and Km concentrations of substrates (counterscreen for miR-21 project) | Potency, µM (series often up to 57.5 µM), hits mostly inhibitors | purified FLuc, Km substrates, luminescence inhibition | 360,000 tested, 6.9% active | Luciferin 4-monooxygenase (Photinus pyralis), P08659; note: nearly all actives have a fitted effect of over 55% in size
# Target sequence (P08659 whole entry, looked up): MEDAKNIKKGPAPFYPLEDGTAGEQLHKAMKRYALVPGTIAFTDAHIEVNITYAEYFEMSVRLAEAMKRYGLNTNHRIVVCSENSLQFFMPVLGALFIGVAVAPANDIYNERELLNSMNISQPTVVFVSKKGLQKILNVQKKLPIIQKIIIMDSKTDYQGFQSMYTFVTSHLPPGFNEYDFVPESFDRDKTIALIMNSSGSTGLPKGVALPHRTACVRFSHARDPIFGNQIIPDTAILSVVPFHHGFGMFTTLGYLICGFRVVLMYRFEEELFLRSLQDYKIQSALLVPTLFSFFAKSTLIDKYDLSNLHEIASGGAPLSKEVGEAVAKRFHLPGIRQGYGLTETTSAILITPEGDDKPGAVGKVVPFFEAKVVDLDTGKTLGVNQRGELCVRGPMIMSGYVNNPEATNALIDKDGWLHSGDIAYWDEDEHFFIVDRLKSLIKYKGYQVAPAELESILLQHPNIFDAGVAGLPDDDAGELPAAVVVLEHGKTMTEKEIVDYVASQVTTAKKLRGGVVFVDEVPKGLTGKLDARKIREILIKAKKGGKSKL
#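 Biochemical qHTS of compounds, final roughly 60 µM downward over six points, against 10 nM purified firefly luciferase using Km concentrations of substrates (10 uM D-luciferin, 10 uM ATP) in Tris acetate pH 7.5 buffer; luminescence output.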
# ELG1 genotoxic: qHTS screen for small molecules that induce genotoxicity in human embryonic kidney (HEK293T) cells expressing luciferase-tagged ELG1; HEK293T ELG1-luciferase reporter, luminescence, 16 h; 330,000 tested, 1.3% active; AID 504466, 2011; Potency, µM (highest dose often 46 µM), usual class: activators; note: nearly all actives have a fitted effect of over 60% in size
#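 Luminescence read-out: rising ELG1-luciferase signal, reflecting elevated ELG1 protein under genetic stress, flags genotoxic compounds. Cells were treated for 16 hr at 37 °C before ONE-Glo detection.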
# SMN2 splice up: qHTS Assay for Enhancers of SMN2 Splice Variant Expression; HEK293 SMN2-luciferase splicing reporter, luminescence, 30-36 h; Potency, µM (titrated, usually from 46.1 µM), actives largely listed as activators; 210,000 tested, 2.8% active; AID 1458, 2008; note: nearly all actives have a fitted effect of over 55% in size
#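 HEK293 cells carry an SMN2 minigene-luciferase reporter in which exon 7 inclusion puts luciferase in frame. Cells were seeded at 2000 cells/well, attached for 10-12 hours, then exposed to compounds for 30-36 hours at 37C before ONE-Glo luminescence.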
# Rab9 promoter act: qHTS Assay for Rab9 Promoter Activators | 320,000 tested, 2.8% active | Huh7 Rab9 promoter-luciferase reporter, luminescence, 24 h | Potency, µM (titrated, usually from 9.22 µM), usual class: activators; note: nearly all actives have a fitted effect of over 60% in size
#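 Huh7 cells stably carrying a Rab9 promoter-luciferase reporter, 1500 cells per well in OP-MEM I with 10% FBS, treated with compound 24 hours at 37C. Luciferase activity read by luminescence after 10 minutes with Amplite reagent.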
# Luc counter: Counterscreen for Luciferase (Kinase-Glo TM) Inhibition | Luciferin 4-monooxygenase (Photuris pensylvanica), Q27757 | Kinase-Glo luciferase, ATP luminescence, 8 min | Potency, µM (doses to about 38.3 µM), hits mostly inhibitors | 200,000 tested, 0.28% active | AID 1379, 2008; note: nearly all actives have a fitted effect of over 60% in size
#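 Luminescence was the read-out, taken after 8-minute incubation at ambient temperature. Luciferase turned over luciferin with 10 uM ATP in imidazole pH 7.2 buffer containing KCl, MgCl2, Tween 20 and BSA.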
# NPC1 prom act: qHTS Assay for NPC1 Promoter Activators. Potency, µM (doses to about 9.22 µM), hits mostly activators. 320,000 tested, 2.4% active. AID 485313, 2010. Huh7 NPC1 promoter luciferase reporter, 24 h; note: nearly all actives have a fitted effect of over 60% in size
#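 Readout is luciferase luminescence, reflecting NPC1 promoter activation in stably transfected Huh7 cells after 24 h compound exposure at 37 °C in reduced-serum medium with 10% FBS.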
# A number is an active result; 0 = inactive; ? = inconclusive; - = no result shown; [ ] = another dose, or the depositor's remark. Compounds with a hit are over-represented: about 7.5% of the library has one in this group of screens. Calls come from the whole dose curve; as a rule, active = well fitted curve in the direction sought with a large enough effect; inconclusive = small, poorly fitted or top-dose-only effect, or another doubt; inactive = no such curve, though single readings can be large; an effect the other way counts as inactive or inconclusive.
SMILES,FLuc counter,ELG1 genotoxic,SMN2 splice up,Rab9 promoter act,Luc counter,NPC1 prom act
Cc1c(C(=O)NC2CCCCC2)oc2ccc(F)cc12,12µM,?,-,?,-,?
O=C(Nc1nc(-c2ccc(F)cc2)cs1)C1CCCO1 (stereo unspecified),12µM,0,0,0,0,0
c1ccc(-c2noc(-c3ccccc3-c3ccccc3)n2)cc1,0,0,0,0,0,0
COc1cccc(C(=O)NCCn2ccc3ccccc32)c1,19µM,?,7.9µM,4µM,0,2.8µM
Cc1nccc(-c2cccc(NC(=O)Nc3ccc(Cl)cc3)c2)n1,4.78µM,0,-,0,-,0
CN(C(=O)C1CCC(=O)N(Cc2ccccc2F)C1)C1CCOCC1 (stereo unspecified),0,0,-,0,-,0
Cc1cc(/C=C(\C#N)C(=O)Nc2ccccc2)c(C)n1-c1ccc(C(=O)O)cc1,0,0,-,0,-,0
COc1cc2c(cc1OC)-c1cc(NC3CC3)nc(=O)n1CC2,0,?,14µM,0,0,0
Cc1nc(C(N)=O)nc2ccccc12,0,0,-,0,-,0
COc1ccccc1NC(=O)Nc1ccc(Br)cn1,0,0,0,0,0,0
O=C(Nc1cccc(-c2nnc(-c3ccccc3)o2)c1)c1ccco1,0,0,0,0,0,0
COc1ccccc1NC(=O)c1c(O)c2ccccc2[nH]c1=O,?,0,-,?,-,1.3µM
CCn1c(SCC(=O)Nc2cccc(S(=O)(=O)N(C)c3ccccc3)c2)nnc1C1CC1,0,0,-,0,-,0
Cc1cccc(Nc2nnc(SCC(=O)c3ccc(O)cc3O)s2)c1,9.5µM,?,-,0,-,0
Cc1ccc2nc(NC(=O)CN3C(=O)C4CC=CCC4C3=O)sc2c1 (stereo unspecified),10.7µM,0,0,0,0,0
O=C(Nc1ccc(Br)cc1)c1cnc[nH]1,23.9µM,?,-,3.55µM,-,?
CN(C(=O)Cn1nnc(-c2cccnc2)n1)C1CCCCC1,0,0,-,0,-,0
COc1ccc(S(=O)(=O)N(CC(=O)NCCc2ccccc2)c2ccc(Cl)cc2)cc1,0,-,0,-,-,-
CN1/C(=C\C=O)C(C)(C)c2ccccc21,0,0,0,0,0,0
Cc1ccc(-c2ccc(NC(=O)C3C4C=CC(C4)C3C(=O)O)cc2)o1 (stereo unspecified),15.1µM,0,0,3.16µM,0,3.55µM
COc1ccccc1C(=O)Nc1nnc(SCC(=O)Nc2ccc3c(c2)oc2ccccc23)s1,1.9µM,?,22µM,2.8µM,0,4µM
CC[n+]1c(/C=C/c2ccc(N(C)C)cc2)ccc2ccccc21,?,0,0,0,8.9µM,0
Cc1ccc(NC(=O)c2cc(-c3ccc4c(c3)OCO4)on2)cc1,0,0,0,0,-,0
O=C(/C=C\c1ccccc1[N+](=O)[O-])Nc1ccccc1,11µM,?,18µM,2µM,0,?
CC(C)(C)n1ncc2c(=O)n(Cc3ccccc3)cnc21,0,-,-,-,-,-
SMILES,FLuc counter,ELG1 genotoxic,SMN2 splice up,Rab9 promoter act,Luc counter,NPC1 prom act
COc1cc(/C=N/NC(=O)c2ccc(C)nc2)cc([N+](=O)[O-])c1O,21µM,0,0,0,0,0
O=C1c2ccccc2NC2(CCCCC2)N1c1ccc(O)cc1,?,?,8.9µM,0,0,0
Cn1c(=O)n(C)c2cc(N3CCOCC3)c(NS(=O)(=O)c3ccc(Cl)cc3)cc21,0,-,0,-,-,-
O=C(NC(=S)NCC1CCCO1)c1ccc(Cl)cc1Cl (stereo unspecified),0,0,0,0,0,0
CN(C)c1ccc(NC(=O)CSC2=Nc3ccccc3C3=NC(CC(=O)NCc4ccc5c(c4)OCO5)C(=O)N23)cc1 (stereo unspecified),0,-,-,-,-,-
CC(C)CN(C(=O)COc1ccc(Br)cc1C=O)C1CCS(=O)(=O)C1 (stereo unspecified),0,0,-,0,-,0
CCN(c1ccccc1)S(=O)(=O)c1nnc(NC(=O)c2cccs2)s1,0.338µM,-,-,-,-,-
CCC(C)Nc1ncnc2c1cnn2Cc1ccc(Cl)cc1 (stereo unspecified),0,0,0,0,0,0
COC(=O)c1nnc(SC)nc1C(=O)OC,-,-,0,-,0,-
Cc1cccc(NC(=O)CC(C)(C)C)c1,0,0,-,0,0,0
Cc1ccc(NC(=O)Cn2c(=O)n(CCCS(=O)(=O)C3CCCCC3)c(=O)c3ccccc32)cc1F,0,-,0,-,-,-
N/C(=N\OC(=O)COc1ccc2ccccc2c1Br)c1ccccn1,21.3µM,?,?,?,0,?
Cc1cccc(N2CCN(C(=O)c3cn(CC(C)C)c(=O)c4c3c3ccccc3n4C)CC2)c1C,0,-,0,-,-,-
Cc1ccccc1OCCSc1nc2ncnc(N)c2[nH]1,0,0,0,0,0,0
Cc1c2c(nc3ccccc13)CCC(C(C)(C)C)C2 (stereo unspecified),12µM,0,?,0,0,0
Cc1ccc(NC2=Nc3ccccc3CC2)cc1,1.9µM,0.731µM,0,0.398µM,0,0.398µM
Cc1cccc(NC(=O)C2CCN(S(=O)(=O)c3ccc4[nH]c5c(c4c3)CCCCC5)CC2)c1,0,-,-,-,-,-
COc1ccc(/C=C/C(=O)Nc2ccc(C(N)=O)cc2)cc1OC,0,0,-,0,-,0
CCOc1ccc(NC(=O)c2sc3nc4c(cc3c2N)CN(Cc2ccccc2)CC4)cc1,0,-,0,-,-,-
O=C(/C=C/c1ccccc1Br)c1ccc2c(c1)OCO2,12µM,0,-,0,-,0
COc1cc(C(=O)Nc2nnc(C3CC3)s2)ccc1OCc1c(C)noc1C,0,0,0,0,0,0
O=C(Nc1ccc2c(c1)CCC2)c1cc(S(=O)(=O)Nc2ccc(F)cc2)c(Cl)cc1Cl,?,0,0,0,0,0
O=C(O)[C@@H]1Cc2c([nH]c3ccccc23)[C@@H](CCCCO)N1,-,-,0[9.22 µM],-,0[7.66 µM],-
COc1ccccc1-c1nnc(SCC(=O)N2CCOCC2)o1,?,0,8.9µM,0,0,0
O=C(N/N=C/c1cccc2ccccc12)c1ccc(CN2CCOCC2)cc1,16.9µM,0,-,0,-,0
SMILES,FLuc counter,ELG1 genotoxic,SMN2 splice up,Rab9 promoter act,Luc counter,NPC1 prom act
Cc1cc(C)c(S(=O)(=O)NCC(c2ccc(N(C)C)cc2)N2CCOCC2)c(C)c1 (stereo unspecified),0,-,-,-,-,-
Cn1cccc1C(=O)OCc1ccc(C(C)(C)C)cc1,11µM,?,-,?,-,0
Cn1c(CSc2nc3ccccc3s2)n[nH]c1=S,0,0,0,0,0,0
NC(=S)N/N=C/c1ccc2cccc(OCc3ccccc3)c2n1,0,0,-,0,-,0
Cc1ccc(SCC(=O)Nc2cccc(-c3nnc(-c4ccco4)o3)c2)cc1,0,0,22.4µM,3.16µM,0,3.16µM
CN(C)c1ccc(-c2ccccc2)nn1,10.7µM,8.2µM,15.8µM,1.58µM,0,1.58µM
COc1nc(-c2ccc(C)cc2)ccc1-c1noc(-c2ccccc2Br)n1,?,-,0,-,-,-
